One assay concerns the target Dual specificity tyrosine-phosphorylation-regulated kinase 1B (Homo sapiens) (UniProt Q9Y463). As to conditions: at 1 µM.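 Also: values are mean percent inhibition of DYRK1B, from the GSK_PKIS set.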
Chain of Dual specificity tyrosine-phosphorylation-regulated kinase 1B (Homo sapiens) (Q9Y463 whole entry, looked up): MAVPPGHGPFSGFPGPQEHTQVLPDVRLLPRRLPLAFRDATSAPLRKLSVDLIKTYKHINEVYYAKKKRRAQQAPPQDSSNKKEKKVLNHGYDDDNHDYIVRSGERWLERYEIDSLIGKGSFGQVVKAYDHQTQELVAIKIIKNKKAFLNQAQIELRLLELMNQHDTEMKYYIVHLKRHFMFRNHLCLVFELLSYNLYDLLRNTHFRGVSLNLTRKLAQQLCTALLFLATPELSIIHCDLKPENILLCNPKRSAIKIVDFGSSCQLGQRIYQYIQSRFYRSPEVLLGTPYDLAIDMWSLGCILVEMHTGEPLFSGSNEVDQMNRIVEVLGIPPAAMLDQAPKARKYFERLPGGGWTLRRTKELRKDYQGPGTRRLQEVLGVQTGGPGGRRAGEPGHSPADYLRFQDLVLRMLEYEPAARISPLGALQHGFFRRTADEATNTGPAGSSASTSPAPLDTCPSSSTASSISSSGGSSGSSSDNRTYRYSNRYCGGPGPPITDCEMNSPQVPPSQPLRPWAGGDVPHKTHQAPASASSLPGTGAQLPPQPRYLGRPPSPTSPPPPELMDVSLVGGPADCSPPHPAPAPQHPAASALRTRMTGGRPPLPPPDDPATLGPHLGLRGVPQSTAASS
As for `COc1cc2ncn(-c3cc(OCc4ccccc4C(F)(F)F)c(C(N)=O)s3)c2cc1OC`, the inhibition is -2.84%.
Take `CCn1c(-c2nonc2N)nc2c(N3CCCC3)nccc21`: the inhibition came to 6.95%.
Same read-out and setting: the same measure for `COc1ccc(-c2coc3ncnc(N)c23)cc1`: 5.22%.
On the same count and under the same terms, the same measure for `Nc1nc(-c2ccc3c(c2)C(=Cc2cc(Br)c(O)c(Br)c2)C(=O)N3)cs1`: 3.44%.
Still for that read-out and setting: the value for `CS(=O)(=O)CCN(CC#N)Cc1ccc(-c2ccc3ncnc(Nc4ccc(OCc5cccc(F)c5)c(Cl)c4)c3c2)o1` was -3.08%.
For the compound `COc1ccc(-c2nn3ncccc3c2-c2ccnc(Nc3ccc(Cl)c(C(F)(F)F)c3)n2)cc1`, the inhibition came to 0.89%.
Still for that read-out and setting: the same measure for `Cc1ccc(NC(=O)c2ccnc(N3CCCC3)c2)cc1-c1ccc(C(=O)NCC2CC2)cc1`: -0.97%; for `CC(C)=Cc1cccc2c1/C(=N/Nc1ccc(S(N)(=O)=O)cc1)C(=O)N2`: 5.61%.
Still for that read-out and setting: the same measure for `COc1cc2ncn(-c3cc(O[C@@H](C)c4ccccc4Cl)c(C(N)=O)s3)c2cc1OC`: 5.29%; for `CCCN1CCC(Oc2cc(Nc3nc(Nc4cccc(F)c4C(N)=O)c4cc[nH]c4n3)c(OC)cc2Cl)CC1`: 27.1%.
In the case of `Cc1nnc(-c2ccc(C)c(-c3ccc(C(=O)Nc4cccc(C#N)c4)cc3)c2)o1`, the inhibition turned out to be 1.21%.
`NS(=O)(=O)c1ccc(N/N=C2\C(=O)Nc3ccc(C(=O)NCCc4c[nH]cn4)cc32)cc1`: the inhibition stood at 31.5%.
Regarding `CC1=C(C(=O)Nc2ccc3[nH]ncc3c2)C(c2ccc3ccccc3c2)CC(=O)N1` (stereo not drawn), the inhibition is 3.67%.
On the same count and under the same terms, the same measure for `NCc1ccc(-c2nc(-c3ccc(Cl)c(O)c3)c(-c3ccncc3)[nH]2)cc1`: 3.42%.
The same measure, in the same setting: the same measure for `COc1cc(C=NNc2ncnc3c2cnn3-c2ccccc2)ccc1O`: 11%.
The same measure, in the same setting: the same measure for `Cc1ccc(C(=O)NC2CCCCC2)cc1-c1ccc(C(=O)NCC2CC2)cc1`: 0.46%; for `COc1cc2c(cc1Nc1nc(N3CCc4ccccc43)c3cc[nH]c3n1)N(C(=O)CN(C)C)CC2`: 2.3%.
Regarding `CC1=C(C(=O)Nc2ccc3[nH]ncc3c2)C(c2ccc(Cl)c(Cl)c2)CC(=O)N1` (stereo not drawn), the inhibition stood at 3.21%.
Still for that read-out and setting: the same measure for `Nc1ncnc2occ(-c3ccc(NC(=O)Nc4cc(C(F)(F)F)cc(C(F)(F)F)c4)cc3)c12`: 1.76%; for `CS(=O)(=O)CCNCc1nc(-c2ccc3ncnc(Nc4ccc(F)c(Cl)c4)c3c2)cs1`: 1.63%; for `COc1ccccc1Nc1ncc(-c2ccccc2)o1`: -1.3%.
Same read-out and setting: the same measure for `CCn1c(-c2nonc2N)nc2cncc(C(=O)N3CCNCC3)c21`: -0.73%; for `CS(=O)(=O)Nc1ccc(N/C=C2\C(=O)Nc3ccccc32)cc1`: 13.9%; for `CNC(=O)c1cncc(/C=C/c2c(Cl)cccc2Cl)c1`: 3.55%.
Same read-out and setting: the same measure for `Fc1cccc(COc2ccc(Nc3ncnc4sc(-c5cccs5)cc34)cc2Cl)c1`: 2.06%; for `N#Cc1c(NC(=O)c2cccc3ccccc23)sc2c1CCCC2`: 1.43%; for `CCc1cccc(NC(=O)Nc2ccc(Oc3ccc4nc(NC(=O)OC)[nH]c4c3)cc2)c1`: 1.1%.
For the compound `CCn1c(-c2nonc2N)nc2ccncc21`, the inhibition is 0.71%.
In the case of `O=C1Nc2ccc(C(=O)c3ccco3)cc2C1=Cc1cc(Cl)c(O)c(Cl)c1`, the inhibition was 81.5%.
Still for that read-out and setting: the same measure for `CS(=O)(=O)CCNCc1ccc(-c2ccc3ncnc(Nc4ccc(OCc5ccccc5)c(Cl)c4)c3c2)o1`: 2.67%; for `CCn1c(-c2nonc2N)nc2cncc(C(=O)N3CC[C@H](N)C3)c21`: 44.4%.
Still for that read-out and setting: the value for `Cc1cccc(-c2n[nH]cc2-c2ccc3ncccc3n2)n1` was 4.09%; that for `CCCN1CCC=C(c2ccc(Nc3nc(Nc4ccccc4C(N)=O)c4cc[nH]c4n3)c(C)c2)C1` was 71.1%.
Still for that read-out and setting: the value for `Nc1ncnc2occ(-c3ccc(NC(=O)Nc4cccc(C(F)(F)F)c4)cc3)c12` was 1.94%.

A further assay has as its target T1, Dual specificity tyrosine-phosphorylation-regulated kinase 2 (Homo sapiens) (UniProt Q92630).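 Also: values are mean percent inhibition of DYRK2.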
T1 sequence (whole entry): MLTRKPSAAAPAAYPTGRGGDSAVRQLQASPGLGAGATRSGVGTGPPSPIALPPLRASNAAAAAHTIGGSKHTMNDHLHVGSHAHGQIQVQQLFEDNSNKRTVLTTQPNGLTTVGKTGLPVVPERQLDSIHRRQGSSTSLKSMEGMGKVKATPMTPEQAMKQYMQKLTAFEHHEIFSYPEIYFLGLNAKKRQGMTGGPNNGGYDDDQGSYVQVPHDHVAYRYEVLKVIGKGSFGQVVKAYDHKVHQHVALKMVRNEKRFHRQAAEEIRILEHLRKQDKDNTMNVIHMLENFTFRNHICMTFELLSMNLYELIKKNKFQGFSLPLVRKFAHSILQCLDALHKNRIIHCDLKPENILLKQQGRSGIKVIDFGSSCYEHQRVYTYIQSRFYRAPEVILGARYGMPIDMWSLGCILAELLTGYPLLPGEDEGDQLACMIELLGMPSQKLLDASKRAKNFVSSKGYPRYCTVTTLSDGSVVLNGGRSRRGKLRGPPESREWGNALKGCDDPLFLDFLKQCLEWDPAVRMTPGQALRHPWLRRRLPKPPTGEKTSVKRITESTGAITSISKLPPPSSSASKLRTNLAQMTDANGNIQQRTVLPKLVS
Conditions: at 0.1 µM.
`COc1cc2ncn(-c3cc(OCc4ccccc4C(F)(F)F)c(C(N)=O)s3)c2cc1OC`: the inhibition stood at 1.73%.
Same read-out and setting: the same measure for `CCn1c(-c2nonc2N)nc2c(N3CCCC3)nccc21`: -1.18%.
The same measure, in the same setting: the value for `COc1ccc(-c2coc3ncnc(N)c23)cc1` was 3.83%; that for `Nc1nc(-c2ccc3c(c2)C(=Cc2cc(Br)c(O)c(Br)c2)C(=O)N3)cs1` was -2.46%.
Same read-out and setting: the same measure for `CS(=O)(=O)CCN(CC#N)Cc1ccc(-c2ccc3ncnc(Nc4ccc(OCc5cccc(F)c5)c(Cl)c4)c3c2)o1`: 0.54%; for `COc1ccc(-c2nn3ncccc3c2-c2ccnc(Nc3ccc(Cl)c(C(F)(F)F)c3)n2)cc1`: 1.06%; for `Cc1ccc(NC(=O)c2ccnc(N3CCCC3)c2)cc1-c1ccc(C(=O)NCC2CC2)cc1`: 2.77%.
As to `CC(C)=Cc1cccc2c1/C(=N/Nc1ccc(S(N)(=O)=O)cc1)C(=O)N2`, the inhibition stood at 0.58%.
As for `COc1cc2ncn(-c3cc(O[C@@H](C)c4ccccc4Cl)c(C(N)=O)s3)c2cc1OC`, the inhibition stood at 2.62%.
As for `CCCN1CCC(Oc2cc(Nc3nc(Nc4cccc(F)c4C(N)=O)c4cc[nH]c4n3)c(OC)cc2Cl)CC1`, the inhibition is -0.2%.
As for `Cc1nnc(-c2ccc(C)c(-c3ccc(C(=O)Nc4cccc(C#N)c4)cc3)c2)o1`, the inhibition came to 1.13%.
As for `NS(=O)(=O)c1ccc(N/N=C2\C(=O)Nc3ccc(C(=O)NCCc4c[nH]cn4)cc32)cc1`, the inhibition is 6.85%.
Still for that read-out and setting: the value for `CC1=C(C(=O)Nc2ccc3[nH]ncc3c2)C(c2ccc3ccccc3c2)CC(=O)N1` (stereo not drawn) was 0.96%; that for `NCc1ccc(-c2nc(-c3ccc(Cl)c(O)c3)c(-c3ccncc3)[nH]2)cc1` was 0.33%; that for `COc1cc(C=NNc2ncnc3c2cnn3-c2ccccc2)ccc1O` was 5.08%.
As to `Cc1ccc(C(=O)NC2CCCCC2)cc1-c1ccc(C(=O)NCC2CC2)cc1`, the inhibition was 1.77%.
On the same count and under the same terms, the same measure for `COc1cc2c(cc1Nc1nc(N3CCc4ccccc43)c3cc[nH]c3n1)N(C(=O)CN(C)C)CC2`: 2.22%.
Still for that read-out and setting: the same measure for `CC1=C(C(=O)Nc2ccc3[nH]ncc3c2)C(c2ccc(Cl)c(Cl)c2)CC(=O)N1` (stereo not drawn): 1.35%; for `Nc1ncnc2occ(-c3ccc(NC(=O)Nc4cc(C(F)(F)F)cc(C(F)(F)F)c4)cc3)c12`: 1.71%.
On the same count and under the same terms, the value for `CS(=O)(=O)CCNCc1nc(-c2ccc3ncnc(Nc4ccc(F)c(Cl)c4)c3c2)cs1` was 0.37%; that for `COc1ccccc1Nc1ncc(-c2ccccc2)o1` was 4.18%.
As for `CCn1c(-c2nonc2N)nc2cncc(C(=O)N3CCNCC3)c21`, the inhibition was 4.35%.
On the same count and under the same terms, the same measure for `CS(=O)(=O)Nc1ccc(N/C=C2\C(=O)Nc3ccccc32)cc1`: -1.66%; for `CNC(=O)c1cncc(/C=C/c2c(Cl)cccc2Cl)c1`: 3.17%; for `Fc1cccc(COc2ccc(Nc3ncnc4sc(-c5cccs5)cc34)cc2Cl)c1`: -1.01%.
On the same count and under the same terms, the value for `N#Cc1c(NC(=O)c2cccc3ccccc23)sc2c1CCCC2` was 1.86%.
With `CCc1cccc(NC(=O)Nc2ccc(Oc3ccc4nc(NC(=O)OC)[nH]c4c3)cc2)c1`, the inhibition is 0.73%.
On to `CCn1c(-c2nonc2N)nc2ccncc21`, for which the inhibition came out at 1.94%.
Same read-out and setting: the same measure for `O=C1Nc2ccc(C(=O)c3ccco3)cc2C1=Cc1cc(Cl)c(O)c(Cl)c1`: 3.34%; for `CS(=O)(=O)CCNCc1ccc(-c2ccc3ncnc(Nc4ccc(OCc5ccccc5)c(Cl)c4)c3c2)o1`: -0.23%; for `CCn1c(-c2nonc2N)nc2cncc(C(=O)N3CC[C@H](N)C3)c21`: 15%.
Still for that read-out and setting: the same measure for `Cc1cccc(-c2n[nH]cc2-c2ccc3ncccc3n2)n1`: 0.1%; for `CCCN1CCC=C(c2ccc(Nc3nc(Nc4ccccc4C(N)=O)c4cc[nH]c4n3)c(C)c2)C1`: 8.53%; for `Nc1ncnc2occ(-c3ccc(NC(=O)Nc4cccc(C(F)(F)F)c4)cc3)c12`: 3.2%.

(Values after ChEMBL document CHEMBL1961873, “Compounds: GSK PKIS; Assays: Nanosyn kinase panel” (2012).)
